Experimental data taken from PubChem BioAssay (Tox21).
Results filed as inconclusive are left out. A call without a number means that no potency is given here. A number with no mark means an inactive call. Calls of active or inactive are those of the source. Calls follow the shape of the dose curve; as a rule, active = well fitted curve in the direction sought with a large enough effect in the repeat runs; inconclusive = weak or mixed curves; inactive = no such curve, though single readings can be large; an effect the other way counts as inactive or inconclusive.

Legend:
[1] = target: Cytochrome P450 2C19 (Homo sapiens) (UniProt P33261); assay: Cytochrome P450 Family 2 Subfamily C Member 19 (CYP2C19) small molecule antagonists: luciferase reporter qHTS assay (AID 1671197); details: P450-Glo CYP2C19 enzyme, luciferin luminescence, 1 h; series mostly up to 52.9 µM; also: nearly all actives have a fitted effect of over 65% in size
Sequence of Cytochrome P450 2C19 (Homo sapiens) (P33261 whole entry, looked up): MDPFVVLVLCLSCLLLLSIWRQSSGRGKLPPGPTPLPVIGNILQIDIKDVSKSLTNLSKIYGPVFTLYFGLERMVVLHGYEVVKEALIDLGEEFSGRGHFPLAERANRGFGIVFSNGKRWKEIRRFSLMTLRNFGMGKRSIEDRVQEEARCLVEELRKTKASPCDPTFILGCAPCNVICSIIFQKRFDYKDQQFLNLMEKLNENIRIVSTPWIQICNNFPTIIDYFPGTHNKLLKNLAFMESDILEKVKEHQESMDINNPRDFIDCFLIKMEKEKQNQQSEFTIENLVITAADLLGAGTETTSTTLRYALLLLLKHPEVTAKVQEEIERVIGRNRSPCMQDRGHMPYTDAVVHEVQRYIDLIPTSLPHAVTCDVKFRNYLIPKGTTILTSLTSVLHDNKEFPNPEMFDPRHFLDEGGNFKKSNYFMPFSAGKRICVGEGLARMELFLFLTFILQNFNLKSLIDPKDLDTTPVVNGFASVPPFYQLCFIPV
Outline: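 Light output is proportional to CYP2C19 activity: proluciferin substrate is converted to luciferin, then detected by a luciferin detection reagent that also stops the 1 h, 37C NADPH-driven reaction. Ketoconazole serves as positive control.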

[2] = target: Cytochrome P450 2C9 (Homo sapiens) (UniProt P11712); assay: Cytochrome P450 Family 2 Subfamily C Member 9 (CYP2C9) small molecule antagonists: luciferase reporter qHTS assay (AID 1671198); details: P450-Glo CYP2C9 enzyme assay, luciferin luminescence; series mostly up to 115 µM; also: nearly all actives have a fitted effect of over 50% in size
Sequence of Cytochrome P450 2C9 (Homo sapiens) (P11712 whole entry, looked up): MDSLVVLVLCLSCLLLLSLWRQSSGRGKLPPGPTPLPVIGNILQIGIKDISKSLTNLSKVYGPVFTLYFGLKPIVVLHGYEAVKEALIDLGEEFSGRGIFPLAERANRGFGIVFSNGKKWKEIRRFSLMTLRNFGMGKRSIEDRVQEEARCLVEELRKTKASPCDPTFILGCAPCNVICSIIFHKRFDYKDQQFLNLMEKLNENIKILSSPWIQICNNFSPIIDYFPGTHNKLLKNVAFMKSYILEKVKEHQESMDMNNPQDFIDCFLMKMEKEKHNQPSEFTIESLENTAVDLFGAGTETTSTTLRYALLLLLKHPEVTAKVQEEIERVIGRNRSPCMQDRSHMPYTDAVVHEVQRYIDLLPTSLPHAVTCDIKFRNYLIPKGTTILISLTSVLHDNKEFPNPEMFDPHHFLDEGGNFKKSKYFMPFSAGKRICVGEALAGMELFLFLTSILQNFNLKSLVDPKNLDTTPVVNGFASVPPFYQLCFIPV
Outline: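 P450-Glo proluciferin substrate with CYP2C9 enzyme; 10 min RT preincubation, then NADPH regeneration 1 h at 37C; luciferin detection reagent 20 min RT, luminescence in relative luminescence units.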

[3] = target: Cytochrome P450 1A2 (Homo sapiens) (UniProt P05177); assay: Cytochrome P450 Family 1 Subfamily A Member 2 (CYP1A2) small molecule antagonists: luciferase reporter qHTS assay (AID 1671199); details: P450-Glo CYP1A2 enzyme, luciferin luminescence, 1 h; series mostly up to 53 µM; also: nearly all actives have a fitted effect of over 50% in size
Sequence of Cytochrome P450 1A2 (Homo sapiens) (P05177 whole entry, looked up): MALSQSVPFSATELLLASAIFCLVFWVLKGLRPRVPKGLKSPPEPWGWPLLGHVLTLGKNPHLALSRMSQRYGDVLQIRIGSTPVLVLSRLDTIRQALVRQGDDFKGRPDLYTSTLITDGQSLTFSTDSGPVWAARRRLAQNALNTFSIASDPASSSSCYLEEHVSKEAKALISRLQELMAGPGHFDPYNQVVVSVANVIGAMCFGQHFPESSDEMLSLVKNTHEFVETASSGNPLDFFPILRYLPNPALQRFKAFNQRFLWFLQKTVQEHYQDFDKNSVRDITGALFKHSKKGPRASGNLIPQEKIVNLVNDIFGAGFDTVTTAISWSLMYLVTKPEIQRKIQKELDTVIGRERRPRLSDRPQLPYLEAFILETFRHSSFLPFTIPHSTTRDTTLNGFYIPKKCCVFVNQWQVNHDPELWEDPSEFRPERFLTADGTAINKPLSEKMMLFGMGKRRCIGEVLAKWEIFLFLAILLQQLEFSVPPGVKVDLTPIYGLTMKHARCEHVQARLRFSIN
Outline: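 Enzymatic CYP1A2 assay, human, luminescent: 10 min compound–enzyme–substrate preincubation, 1 h NADPH-dependent turnover, 20 min detection step, room temperature throughout. Reduced light indicates lower CYP1A2 activity.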

[4] = target: Voltage-gated inwardly rectifying potassium channel KCNH2 (Homo sapiens) (UniProt Q12809); assay: Human Ether-a-go-go-Related Gene (hERG) channel small molecule antagonists: fluorescence cell-based qHTS assay (AID 1671200); details: hERG-U2OS cells, FluxOR thallium flux fluorescence; series mostly up to 76.8 µM; also: nearly all actives have a fitted effect of over 50% in size
Sequence of Voltage-gated inwardly rectifying potassium channel KCNH2 (Homo sapiens) (Q12809 whole entry, looked up): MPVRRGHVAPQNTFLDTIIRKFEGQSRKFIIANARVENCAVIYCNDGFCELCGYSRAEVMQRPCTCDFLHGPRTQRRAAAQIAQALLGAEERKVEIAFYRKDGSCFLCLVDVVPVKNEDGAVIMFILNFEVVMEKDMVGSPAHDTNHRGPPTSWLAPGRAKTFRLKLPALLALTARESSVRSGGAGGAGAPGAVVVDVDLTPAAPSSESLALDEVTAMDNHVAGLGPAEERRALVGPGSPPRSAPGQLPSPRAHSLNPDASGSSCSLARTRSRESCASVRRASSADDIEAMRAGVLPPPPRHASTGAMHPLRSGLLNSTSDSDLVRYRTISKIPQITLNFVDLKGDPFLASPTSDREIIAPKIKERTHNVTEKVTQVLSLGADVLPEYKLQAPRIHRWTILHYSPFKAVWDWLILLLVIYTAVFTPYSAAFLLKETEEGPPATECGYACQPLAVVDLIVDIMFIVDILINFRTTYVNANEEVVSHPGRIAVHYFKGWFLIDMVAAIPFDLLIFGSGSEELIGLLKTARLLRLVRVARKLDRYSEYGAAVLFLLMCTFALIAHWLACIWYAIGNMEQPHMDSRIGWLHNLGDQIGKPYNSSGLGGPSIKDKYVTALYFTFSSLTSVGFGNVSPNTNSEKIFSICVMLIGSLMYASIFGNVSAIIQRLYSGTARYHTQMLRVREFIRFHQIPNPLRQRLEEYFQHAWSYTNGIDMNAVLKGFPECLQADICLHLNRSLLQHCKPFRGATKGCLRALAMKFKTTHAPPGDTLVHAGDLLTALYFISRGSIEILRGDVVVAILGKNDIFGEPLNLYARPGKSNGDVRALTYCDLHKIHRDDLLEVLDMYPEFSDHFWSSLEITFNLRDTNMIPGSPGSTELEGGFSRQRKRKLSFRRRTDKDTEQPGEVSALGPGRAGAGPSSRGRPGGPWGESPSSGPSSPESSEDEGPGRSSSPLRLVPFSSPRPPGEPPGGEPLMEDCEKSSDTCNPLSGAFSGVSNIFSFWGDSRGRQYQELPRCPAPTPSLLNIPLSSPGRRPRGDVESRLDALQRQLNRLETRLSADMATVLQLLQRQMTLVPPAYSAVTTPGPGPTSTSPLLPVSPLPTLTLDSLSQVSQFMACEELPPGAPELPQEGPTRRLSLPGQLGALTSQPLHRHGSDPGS
Outline: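 hERG-U2OS cells plated overnight at 37 C, loaded with FluxOR II dye 1 h at RT in dark; after 10 min, thallium stimulus added. Fluorescence (480/540 nm) read kinetically for 2 min at 1 s intervals.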

[5] = target: Cytochrome P450 3A4 (Homo sapiens) (UniProt P08684); assay: Cytochrome P450 Family 3 Subfamily A Member 4 (CYP3A4) small molecule antagonists: luciferase reporter qHTS assay (AID 1671201); details: P450-Glo CYP3A4 enzyme, luciferin luminescence, 1 h; series mostly up to 115 µM; also: nearly all actives have a fitted effect of over 50% in size
Sequence of Cytochrome P450 3A4 (Homo sapiens) (P08684 whole entry, looked up): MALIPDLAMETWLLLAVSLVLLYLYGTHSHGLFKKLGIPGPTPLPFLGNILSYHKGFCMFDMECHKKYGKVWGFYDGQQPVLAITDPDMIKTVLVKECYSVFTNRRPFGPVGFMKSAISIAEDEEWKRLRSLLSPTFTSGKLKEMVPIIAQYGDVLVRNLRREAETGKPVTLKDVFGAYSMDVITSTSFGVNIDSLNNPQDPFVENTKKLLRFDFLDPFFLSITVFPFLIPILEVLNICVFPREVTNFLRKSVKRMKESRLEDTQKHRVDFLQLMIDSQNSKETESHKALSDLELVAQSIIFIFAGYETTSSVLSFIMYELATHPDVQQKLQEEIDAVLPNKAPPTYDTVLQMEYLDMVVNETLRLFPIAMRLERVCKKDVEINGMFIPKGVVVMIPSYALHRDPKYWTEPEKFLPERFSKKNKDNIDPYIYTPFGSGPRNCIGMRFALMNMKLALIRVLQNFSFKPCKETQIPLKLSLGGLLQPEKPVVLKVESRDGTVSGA
Outline: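 P450-Glo CYP3A4 luminescent assay: compounds preincubated 10 min at room temperature with enzyme and proluciferin substrate, NADPH regeneration added, 1 h room-temperature reaction, stopped with luciferin detection reagent; luminescence read after 20 min. Ketoconazole positive control.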
Potency is read from the fitted curve at half-maximal effect.

Row | Compound | Potency [1] | Potency [2] | Potency [3] | Potency [4] | Potency [5]
1 | CCCCc1nc2cccnc2n1Cc1ccc(-c2ccccc2-c2nnn[nH]2)cc1 | inactive | 0.356 µM (active) | 44.8 µM (active) | inactive | 
2 | COc1cc2c(cc1OC)C(C(C(=O)N(CCc1ccc(OC)c(OC)c1OC)CCc1ccc(OC)c(OC)c1OC)c1ccccc1)=NCC2 (stereo not given) | 12.3 µM (active) | 11 µM (active) | inactive |  | 
3 | CCN(CC)c1ccc(C(=C2C=CC(=[N+](CC)CC)C=C2)c2cc(S(=O)(=O)O)ccc2S(=O)(=O)[O-])cc1 | 12.3 µM (active) | 15.5 µM (active) | 17.4 µM (active) | inactive | 
4 | CCCCC(CC)COC(=O)COc1ccc(Cl)cc1Cl (stereo not given) | 20.3 µM (active) | 32.2 µM (active) | 25.6 µM (active) | inactive | 32.2 µM (active)
5 | CN(C)c1ccc(CCO)cc1 | 28.1 µM (active) | 19.9 µM (active) | 35.4 µM (active) | inactive | inactive
6 | CCCCC/C=C\C/C=C\CCCCCCCC(=O)NC(C)c1ccccc1 (stereo not given) | 4.9 µM (active) | 2.45 µM (active) | inactive |  | 
7 | O=C(CS)Nc1ccccc1 | 8.71 µM (active) | 13.8 µM (active) |  |  | 
8 | OC(C#CCN1CCCC1)(c1ccccc1)c1ccccc1 | 2.45 µM (active) | 15.5 µM (active) | inactive |  | 
9 | COc1ccc2cccc(CCNC(C)=O)c2c1 | 34.7 µM (active) | 15.5 µM (active) | 4.9 µM (active) |  | 
10 | CN(C)c1ccc(C(c2ccccc2)c2ccc(N(C)C)cc2)cc1 | 1.59 µM (active) | 1.42 µM (active) | 14.2 µM (active) | inactive | 4.48 µM (active)
11 | CC1CCC(=O)C1=O (stereo not given) | inactive | inactive | inactive | inactive | inactive
12 | CCOc1ccc(N=Nc2ccc(/C=C/c3ccc(N=Nc4ccc(OCC)cc4)cc3S(=O)(=O)O)c(S(=O)(=O)O)c2)cc1 | inactive | inactive | 27.8 µM (active) | inactive | inactive
13 | Cc1ccccc1S(=O)(=O)O | inactive | inactive | inactive | inactive | inactive
14 | O=C(Nc1ccc(S(=O)(=O)N2CCOCC2)cc1)c1cc(Cl)ccc1NS(=O)(=O)c1ccc(Cl)s1 | 38.9 µM (active) | 0.0436 µM (active) | inactive | inactive | 
15 | COc1cc2nc(N(C)CCCNC(=O)C3CCCO3)nc(N)c2cc1OC (stereo not given) | inactive | inactive | inactive | inactive | inactive
16 | COc1ccnc(CS(=O)c2nc3ccc(OC(F)F)cc3[nH]2)c1OC (stereo not given) | 13.8 µM (active) | 34.7 µM (active) | 17.4 µM (active) |  | 
17 | OCCN1CCN(CCCN2c3ccccc3C=Cc3ccccc32)CC1 | inactive | inactive | inactive |  | 

Row | Compound | Potency [1] | Potency [2] | Potency [3] | Potency [4] | Potency [5]
18 | CCCCCCOC(=O)NC(=N)c1ccc(NCc2nc3cc(C(=O)N(CCC(=O)OCC)c4ccccn4)ccc3n2C)cc1 | 2.19 µM (active) | 3.09 µM (active) | inactive | 0.601 µM (active) | 
19 | COC(C)OC | inactive | inactive | inactive | inactive | inactive
20 | c1ccc(CNCCNCc2ccccc2)cc1 | 7.76 µM (active) | inactive |  |  | 
21 | C[C@@H]1C[C@H]2[C@@H]3CCC4=CC(=O)C=C[C@]4(C)[C@@]3(F)[C@@H](O)C[C@]2(C)[C@@]1(O)C(=O)COC(=O)c1ccncc1 | 17.4 µM (active) | 7.76 µM (active) | inactive | inactive | 
22 | CN1CCC(=C2c3ccccc3Sc3ccccc32)CC1 | 38.9 µM (active) | inactive | inactive |  | 
23 | COc1cc2nc(Cl)nc(N)c2cc1OC | inactive | inactive | 2.75 µM (active) | inactive | 
24 | C#CCN(C)CCCOc1ccc(Cl)cc1Cl | 3.89 µM (active) | 17.4 µM (active) | 1.82 µM (active) |  | 
25 | CCCCC1=NC2(CCCC2)C(=O)N1Cc1ccc(-c2ccccc2-c2nn[nH]n2)cc1 | inactive | 17.4 µM (active) | inactive |  | 
26 | CC(C)Cc1ccc(C(C)C(=O)OCc2ccccn2)cc1 (stereo not given) | 7.76 µM (active) | 7.76 µM (active) | 32.3 µM (active) |  | 
27 | COC(=O)C1=C(C)NC(COC(N)=O)=C(C(=O)OC(C)C)C1c1cccc(Cl)c1Cl (stereo not given) | 15.5 µM (active) | 8.71 µM (active) |  |  | 
28 | COc1cc(Cl)ccc1Oc1ccc(Cl)cc1Cl | 1.23 µM (active) | 19.5 µM (active) | 12.3 µM (active) | inactive | 
29 | CC(=O)[O][Al][O]C(C)=O | inactive | inactive | inactive | inactive | inactive
30 | O[C@@H](COc1cccc2ncccc12)CN1CCN(C2c3ccccc3[C@@H]3[C@H](c4ccccc42)C3(F)F)CC1 (stereo not given in full) | 21.9 µM (active) | 11 µM (active) | 15.5 µM (active) | 10.7 µM (active) | 
31 | CCOc1ccc(N)c([N+](=O)[O-])c1 | 35.6 µM (active) | 63.3 µM (active) | 1.78 µM (active) |  | 
32 | O=C1[C@H]2CCCC[C@H]2C(=O)N1CCCCN1CCN(c2nsc3ccccc23)CC1 | inactive | inactive | inactive | 8.49 µM (active) | 
33 | O=C(Nc1ccccc1)c1ccccc1O | 22.4 µM (active) | 31.7 µM (active) | 5.03 µM (active) | inactive | inactive
34 | CCC(Cl)CCC(Cl)C(Cl)CC(Cl)C(Cl)C(Cl)CCl (stereo not given) | inactive | inactive | inactive | inactive | inactive
